Test results reported in PubChem BioAssay AID1159580 (chemical genetic matrix, 2015).
“And” between values parts separate entries of the source, which are not always exact repeats. Equal entries are not always repeated. The whole screen tested about 5,500 compounds, of which about 2,000 (36%) were called active. Not shown: some 18% with an inconclusive outcome. No stated cut-off is given here; in the data, active means normalized growth mostly below about 0.91 (no sharp cut-off); inconclusive means no clear call, values can overlap the other calls; inactive means mostly above about 0.92. This is one part of the list.

Assay: chemical genetic growth profiling, strain panel (AID 1159580);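 further: tested at 20 µM; growth read once vehicle control cultures reached saturation at 30 °C; 1 = growth at the plate median or of vehicle wells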
Conditions: S. cerevisiae deletion strains, growth OD

Measured: normalized growth

CC(C)NCC(O)COc1cccc2[nH]ccc12 (centres undefined)
inactive: locus YAL013W, strain DEP1, stronger effect = lower value 1 and 0.99 | locus YAL021C, strain ccr4, stronger effect = lower value 1.01 | locus YAL026C, strain drs2, stronger effect = lower value 0.986 | locus YAL030W, strain snc1, stronger effect = lower value 0.982 | locus YAL040C, strain CLN3, stronger effect = lower value 0.983 and 0.988 | locus YBL061C, strain skt5, stronger effect = lower value 0.977 | locus YBR009C, strain hhf1, stronger effect = lower value 0.983 | locus YBR021W, strain FUR4, stronger effect = lower value 1.02 | locus YBR023C, strain chs3, stronger effect = lower value 0.979 | locus YBR171W, strain sec66, stronger effect = lower value 0.979 | locus YBR229C, strain ROT2, stronger effect = lower value 0.999 | locus YBR231C, strain swc5, stronger effect = lower value 0.986 | locus YBR279W, strain paf1, stronger effect = lower value 0.992 | locus YCL011C, strain gbp2, stronger effect = lower value 0.98 | locus YCL016C, strain dcc1, stronger effect = lower value 0.981 | locus YCL029C, strain bik1, stronger effect = lower value 0.993 | locus YCL061C, strain MRC1 (second series), stronger effect = lower value 0.998 and 0.999 | locus YCL061C, strain MRC1, stronger effect = lower value 0.984 | locus YCL069W, strain vba3, stronger effect = lower value 0.983 | locus YCR088W, strain abp1, stronger effect = lower value 0.983 | locus YDL005C, strain med2, stronger effect = lower value 0.988 | locus YDL035C, strain GPR1, stronger effect = lower value 0.993 | locus YDL040C, strain nat1, stronger effect = lower value 0.986 | locus YDL074C, strain BRE1, stronger effect = lower value 1 | locus YDL101C, strain DUN1, stronger effect = lower value 0.988 | locus YDL134C, strain PPH21, stronger effect = lower value 0.989 | locus YDL185W, strain tfp1, stronger effect = lower value 0.947 | locus YDL192W, strain arf1, stronger effect = lower value 0.974 | locus YDR001C, strain nth1, stronger effect = lower value 0.974 | locus YDR069C, strain doa4, stronger effect = lower value 0.976 | locus YDR101C, strain arx1, stronger effect = lower value 0.983 | locus YDR137W, strain rgp1, stronger effect = lower value 0.975 | locus YDR150W, strain NUM1, stronger effect = lower value 1 and 0.997 | locus YDR159W, strain sac3, stronger effect = lower value 0.955 | locus YDR162C, strain NBP2, stronger effect = lower value 0.995 | locus YDR195W, strain ref2 0.927 | locus YDR297W, strain sur2, stronger effect = lower value 0.988 | locus YDR318W, strain mcm21, stronger effect = lower value 0.977 | locus YDR334W, strain swr1, stronger effect = lower value 0.978 | locus YDR335W, strain msn5, stronger effect = lower value 0.983 | locus YDR363W, strain ESC2, stronger effect = lower value 0.991 and 0.993 | locus YDR388W, stronger effect = lower value 0.979 | locus YDR392W, strain spt3, stronger effect = lower value 0.902 | locus YDR502C, strain sam2, stronger effect = lower value 0.986 | locus YEL003W, strain gim4, stronger effect = lower value 0.988 | locus YEL037C, strain rad23, stronger effect = lower value 1.01 | locus YEL061C, strain CIN8 (second series), stronger effect = lower value 0.972 | locus YEL061C, strain CIN8, stronger effect = lower value 0.997 | locus YER002W, strain NOP16, stronger effect = lower value 0.987 and 1.02 | locus YER015W, strain faa2, stronger effect = lower value 0.989 | locus YER016W, strain bim1, stronger effect = lower value 0.979 | locus YER110C, stronger effect = lower value 0.978 | locus YER111C, strain swi4, stronger effect = lower value 0.983 | locus YER155C, strain BEM2 (second series), stronger effect = lower value 0.97 | locus YER155C, strain BEM2, stronger effect = lower value 0.994 | locus YER167W, strain BCK2, stronger effect = lower value 0.991 | locus YFR010W, strain ubp6, stronger effect = lower value 0.961 | locus YGL078C, strain dbp3, stronger effect = lower value 0.99 | locus YGL086W, strain mad1, stronger effect = lower value 0.999 | locus YGL167C, strain pmr1, stronger effect = lower value 0.976 | locus YGL173C, strain kem1, stronger effect = lower value 0.989 | locus YGL227W, strain vid30, stronger effect = lower value 0.977 | locus YGL240W, strain doc1, stronger effect = lower value 0.986 | locus YGL248W, strain PDE1, stronger effect = lower value 0.997 | locus YGL253W, strain hxk2, stronger effect = lower value 0.981 | locus YGR078C, strain PAC10, stronger effect = lower value 0.993 and 1.01 | locus YGR135W, strain pre9, stronger effect = lower value 0.989 | locus YGR229C, strain SMI1, stronger effect = lower value 1.01 | locus YGR252W, strain gcn5, stronger effect = lower value 1.16 | locus YHR013C, strain ard1, stronger effect = lower value 0.943 | locus YHR027C, strain rpn1, stronger effect = lower value 0.986 | locus YHR030C, strain SLT2, stronger effect = lower value 0.99 and 0.988 | locus YHR079C, strain IRE1 (second series), stronger effect = lower value 0.977 | locus YHR079C, strain IRE1, stronger effect = lower value 0.977 | locus YHR094C, strain hxt1, stronger effect = lower value 0.977 | locus YHR129C, strain ARP1, stronger effect = lower value 1 | locus YHR142W, strain chs7, stronger effect = lower value 0.997 | locus YHR200W, strain rpn10, stronger effect = lower value 0.978 | locus YIL066C, strain RNR3, stronger effect = lower value 0.999 | locus YIR030C, strain dcg1, stronger effect = lower value 0.991 | locus YJL092W, strain hpr5, stronger effect = lower value 0.979 | locus YJL095W, strain BCK1 (second series), stronger effect = lower value 0.984 | locus YJL095W, strain BCK1, stronger effect = lower value 1.01 and 0.997 | locus YJL115W, strain asf1, stronger effect = lower value 0.975 | locus YJL129C, strain trk1, stronger effect = lower value 0.997 | locus YJL134W, strain LCB3, stronger effect = lower value 0.984 | locus YJL154C, strain vps35, stronger effect = lower value 0.98 | locus YJL164C, strain tpk1, stronger effect = lower value 1 | locus YJL166W, strain qcr8, stronger effect = lower value 1.01 | locus YJL168C, strain set2, stronger effect = lower value 0.983 | locus YJL187C, strain SWE1 (second series), stronger effect = lower value 0.987 | locus YJL187C, strain SWE1, stronger effect = lower value 0.985 | locus YJR043C, strain POL32, stronger effect = lower value 1 | locus YJR066W, strain TOR1, stronger effect = lower value 0.94
